Results filed as inconclusive are left out. Values without a mark were called inactive. Activity calls are given as the source filed them. The call rests on the fitted dose curve; in most records, active means well fitted cell-killing curve with a large enough effect; inconclusive means small, poorly fitted or top-dose-only effect; inactive means flat fitted curve, though single readings scatter. Numbered stars: 1 amine (or outer) side, 2 acyl side, 3 side chain; on linkers, the order of the positions; unused ones are H or OH. Bridge positions count the residues as written; N and C are the ends. Square brackets hold non-standard residues; d marks the D form. Peptide text beside a SMILES is read from it. I, II: the chains in the order shown. Actinocin(9to1) = Cc1c2oc3c(C)ccc(C(=O)[*:1])c3nc-2c(C(=O)[*:2])c(N)c1=O; NMeV = CN[C@H](C(=O)O)C(C)C; Sar = CNCC(=O)O

We go through 29 compounds from PubChem BioAssay (NCATS).
On the % scale 0 is the no-effect control and ±100 the full control effect; potency means the concentration at half of the fitted maximal effect.

A short description of the test: qHTS of pediatric cancer cell lines to identify multiple opportunities for drug repurposing: Confirmatory screen for BT-12 cells (AID 1347112). Further: nearly all actives have a fitted effect of over 55% in size. To be noted: BT-12 rhabdoid tumor cells, viability; series mostly up to 45.9 µM; activity change, negative = cytotoxic: at the top concentration. From the text: Drug repurposing or repositioning has been offered as a strategy for drug development in oncology programs. This approach has special potential for childhood cancers and other rare or orphan diseases, where the expected return on new drug development has been a disincentive to pharmaceuticals.
In this project we exploit the poly-pharmacology of drugs to discover new indications via phenotypic screening of a panel of 19 well-characterized cell lines derived from solid tumors seen in children and adolescents. The goal is to identify approved drugs with previously unrecognized anticancer properties that has the potential to reveal new mechanisms and biological processes involved in carcinogenesis or drug resistance. We employed a titration-based paradigm (quantitative high-throughput screening or qHTS), where all compounds were tested at multiple concentrations for their effect on cell viability. Concentration-response curves (CRCs) were derived directly from the primary screen, and both potency and efficacy values were used to identify compounds with robust bioactivity profiles. We screened the NIH Chemical Genomics Center (NCGC) Pharmaceutical Collection (NPC) and Mechanism Interrogation Plate (MIPE) small molecule collections of approved and investigational compounds against these cell lines; and measured metabolically active cells after 48 hours of compound treatment as a proxy for cell viability.
Assay Submitter: Nathalia J. Martinez, National Center for Advancing Translational Sciences, National Institutes of Health, Rockville, MD, USA; email: natalia.martinez@nih.gov
[1] Shen, M et al. Quantitative high-throughput phenotypic screening of pediatric cancer cell lines identifies multiple opportunities for drug repurposing. Oncotarget 2017 Dec 19;9(4):4758-4772. PMID 29435139.
The cells were obtained from University of North Carolina (UNC), Pediatric Preclinical Testing Program (PPT), and Coriell Institute (CI).
qHTS cell viability assay:
Cells were assayed in growth media at a density of 500-1,000 cells/well. Five microliters of cells were dispensed into 1,536-well, white, solid-bottom, TC-treated plates (Greiner Bio One) using a multidrop dispenser and incubated at 37 degrees C, 5% CO2, under a humidified atmosphere for 5 hours. Twenty-three nanoliters of compounds and controls (neutral control DMSO or positive control bortezomib at final concentration of 2.3 µM) were subsequently transferred by Kalypsys pintool. For primary screens, the MIPE collection was tested at 11-point dilutions (final concentrations range from 0.78 nM to 46 µM) and the NPC collection at 8-point dilutions (final concentrations range from 0.59 nM to 46 µM). Compounds tested in follow-up screens were assayed at 11-point dilutions. Cells were incubated for 48 hours, followed by addition of 3 µL of CellTiter-Glo (Promega). After a 15 min incubation at room temperature, samples were analyzed for luminescence intensity using a ViewLux High-throughput CCD imager equipped with clear filters.
(In general: Quantitative high-throughput screening tests each substance at several concentrations.)
`COc1cccc2c1C(=O)c1c(O)c3c(c(O)c1C2=O)C[C@@](O)(C(=O)CO)C[C@@H]3O[C@H]1C[C@H](N)[C@H](O)[C@H](C)O1`: the Potency is 4.65 µM (active).

On to `CCOc1ccc2nc3cc(N)ccc3c(N)c2c1`, for which the Potency is 16.5 µM (active).

With `CC(=O)OCC(=O)[C@@]12OC(C)(C)O[C@@H]1C[C@H]1[C@@H]3C[C@H](F)C4=CC(=O)C=C[C@]4(C)[C@@]3(F)[C@@H](O)C[C@@]12C`, the “activity change, negative = cytotoxic” value was -17.3%.

Consider `Cc1c2oc3c(C)ccc(C(=O)N[C@@H]4C(=O)N[C@H](C(C)C)C(=O)N5CCC[C@H]5C(=O)N(C)CC(=O)N(C)[C@@H](C(C)C)C(=O)O[C@@H]4C)c3nc-2c(C(=O)N[C@@H]2C(=O)N[C@H](C(C)C)C(=O)N3CCC[C@H]3C(=O)N(C)CC(=O)N(C)[C@@H](C(C)C)C(=O)O[C@@H]2C)c(N)c1=O` (I: T[dV]P[Sar][NMeV] / II: T[dV]P[Sar][NMeV]; ester I:1-I:C, II:1-II:C; linker I:N-II:N via Actinocin(9to1)), for which the Potency was 0.0208 µM (active).

For `O=C(CCCN1CCC(O)(c2ccc(Br)cc2)CC1)c1ccc(F)cc1`, the “activity change, negative = cytotoxic” value is -16.6%.

For the compound `COc1c(C)c2c(c(O)c1C/C=C(\C)CCC(=O)O)C(=O)OC2`, the Potency is 4.65 µM (active).

`CC(=O)[C@H]1CC[C@H]2[C@@H]3C[C@H](C)C4=CC(=O)CC[C@]4(C)[C@H]3[C@@H](O)C[C@]12C`: the “activity change, negative = cytotoxic” value was -7.82%.

For `CC1(C)O[C@@H]2C[C@H]3[C@@H]4CCC5=CC(=O)CC[C@]5(C)[C@@]4(F)[C@@H](O)C[C@]3(C)[C@]2(C(=O)CCl)O1`, the “activity change, negative = cytotoxic” value was -0.226%.

On to `CC(C)(C(=O)c1cccnc1)c1cccnc1`, for which the “activity change, negative = cytotoxic” value is 15.1%.

Regarding `NC(CO)(CO)CO`, the “activity change, negative = cytotoxic” value is 1.99%.

`CC(=O)OCC(=O)[C@@]1(O)CC[C@H]2[C@@H]3CCC4=CC(=O)C=C[C@]4(C)[C@H]3[C@@H](O)C[C@@]21C`: the “activity change, negative = cytotoxic” value was -4.18%.

Regarding `C[n+]1c2cc(N)ccc2cc2ccc(N)cc21` (tested in a mixture with another compound), the Potency was 0.928 µM (active).

`CN(C)/N=N/c1nc[nH]c1C(N)=O`: the “activity change, negative = cytotoxic” value is -2.35%.

`C[C@]12C=CC(=O)C=C1[C@@H](F)C[C@@H]1[C@@H]2[C@@H](O)C[C@@]2(C)[C@H]1CC[C@]2(O)C(=O)CO`: the “activity change, negative = cytotoxic” value was -6.31%.

`CC(=O)Oc1ccc(C(c2ccc(OC(C)=O)cc2)c2ccccn2)cc1`: the “activity change, negative = cytotoxic” value was -15.2%.

On to `NC(=O)CC[C@@H]1NC(=O)[C@H](Cc2ccccc2)NC(=O)[C@H](Cc2ccc(O)cc2)NC(=O)CCSSC[C@@H](C(=O)N2CCC[C@H]2C(=O)N[C@@H](CCCN=C(N)N)C(=O)NCC(N)=O)NC(=O)[C@H](CC(N)=O)NC1=O`, for which the “activity change, negative = cytotoxic” value was -0.313%.

For the compound `C[C@@H]1C[C@H]2[C@@H]3CCC4=CC(=O)C=C[C@]4(C)[C@@]3(F)[C@@H](O)C[C@]2(C)[C@H]1C(=O)CO`, the “activity change, negative = cytotoxic” value was -10.2%.

As to `CC1(C)O[C@@H]2C[C@H]3[C@@H]4C[C@H](F)C5=CC(=O)CC[C@]5(C)[C@H]4[C@@H](O)C[C@]3(C)[C@]2(C(=O)CO)O1`, the “activity change, negative = cytotoxic” value was 15.4%.

Take `CC(=O)OCC(=O)[C@@]1(OC(C)=O)[C@@H](C)C[C@H]2[C@@H]3C[C@H](F)C4=CC(=O)C=C[C@]4(C)[C@@]3(F)[C@@H](O)C[C@@]21C`: the “activity change, negative = cytotoxic” value is -8.5%.

Turning to `C[C@]12C=CC(=O)C=C1CC[C@@H]1[C@@H]2[C@@H](O)C[C@@]2(C)[C@H]1CC[C@]2(O)C(=O)CO`, the “activity change, negative = cytotoxic” value was 19.6%.

For `C[C@H]1C[C@H]2[C@@H]3CCC4=CC(=O)C=C[C@]4(C)[C@@]3(Cl)[C@@H](O)C[C@]2(C)[C@@]1(O)C(=O)CO`, the “activity change, negative = cytotoxic” value is -10.9%.

On to `OC[C@H]1O[C@@H](n2cnc3c(=S)nc[nH]c32)[C@H](O)[C@@H]1O`, for which the Potency is 14.7 µM (active).

For the compound `CCCCCCC[N+](CC)(CC)CCCCc1ccc(Cl)cc1`, the Potency is 8.27 µM (active).

As to `CCC(C(=O)OCCN(CC)CC)c1ccccc1` (centres undefined), the “activity change, negative = cytotoxic” value was -9.3%.

For the compound `COc1cc(C=C2CCC/C(=C\c3ccc(O)c(OC)c3)C2=O)ccc1O`, the Potency is 18.5 µM (active).

Turning to `CCCC(=O)O[C@]1(C(=O)CO)CC[C@H]2[C@@H]3CCC4=CC(=O)CC[C@]4(C)[C@H]3[C@@H](O)C[C@@]21C`, the “activity change, negative = cytotoxic” value is -7.71%.

As to `CCCCC(CC)CN=C(N)NC(N)=NCCCCCCN=C(N)NC(N)=NCC(CC)CCCC` (centres undefined), the Potency was 5.22 µM (active).

Regarding `CN(C)C(=S)SC(=S)N(C)C`, the Potency was 4.65 µM (active).

In the case of `CC(=O)Oc1ccc2c(c1)CC[C@@H]1[C@@H]2CC[C@]2(C)[C@@H](O)CC[C@@H]12`, the “activity change, negative = cytotoxic” value was 2.23%.
